This is a sample that favours compounds with a hit; in the whole collection about 3.8% have one here.
ADAM17 inh = inhibitors of human ADAM17; P78536; recombinant ADAM17, EDANS/DABCYL FRET peptide cleavage; inhibition, % at 6.95 µM; 370,000 tested, 0.83% active; AID 720648;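 active means inhibition above the mean of compounds lying between control limits plus 3 SD, set per campaign, cut at about 8.5% in these data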;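 further: 0% = DMSO-only wells as the low control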
ADAM10 inh = inhibits human ADAM10; recombinant ADAM10, EDANS/DABCYL FRET peptide cleavage, 3 h; 370,000 tested, 0.62% active; O14672; inhibition, % at 7 µM;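 active means inhibition above a per-campaign cutoff equal to the mean of compounds falling between control-based bounds plus 3 SD, cut at about 20% in these data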;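 further: 0% = DMSO wells while the 100% control is not disclosed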
Ecoli rRNA inh = selective bacterial rRNA inhibition in E. coli. E. coli WT GFP vs humanized-ribosome RFP mutants, fluorescence, 24 h; active compounds read low; DMSO median 0, no signal -100. 350,000 tested, 1.6% active. AID 720706. GFP signal change (wild-type ribosome), % (concentration not given with the values);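 active means significant combined selectivity score with lowered wild-type GFP, culture density cut under 30%, mutant RFP and density less affected; inactive means any of these conditions unmet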
FGF22 binding = shifts melting point of recombinant human FGF22; activity (Tm shift, normalised), % at 9.99 µM; AID 651658; 340,000 tested, 1.5% active; Q9HCT0; recombinant FGF22 thermal shift, SYPRO orange fluorescence; percent of sucrose octasulfate shift, DMSO zero;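 active means mean Tm shift, scaled 0 neutral to 100 positive control, at about 1.3% or above, every replicate too, limit read from the data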
Target sequence (Q9HCT0 whole entry, looked up): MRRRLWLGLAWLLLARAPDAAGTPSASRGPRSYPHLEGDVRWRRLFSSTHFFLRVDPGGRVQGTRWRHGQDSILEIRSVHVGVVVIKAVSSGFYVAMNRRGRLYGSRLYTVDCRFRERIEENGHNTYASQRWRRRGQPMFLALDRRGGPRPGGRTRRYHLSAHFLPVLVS
KLK7 zymogen act = proKLK7 (human) activation, primary screen; P49862; purified proKLK7, EDANS-DABCYL substrate fluorescence; 100% is mature enzyme control, 0% vehicle; activation, % at 7 µM; 370,000 tested, 0.9% active;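 active means activation above the mean of all tested compounds plus 3 SD, computed per campaign excluding outliers beyond control limits, cut at about 13% in these data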
Target sequence (P49862 whole entry, looked up): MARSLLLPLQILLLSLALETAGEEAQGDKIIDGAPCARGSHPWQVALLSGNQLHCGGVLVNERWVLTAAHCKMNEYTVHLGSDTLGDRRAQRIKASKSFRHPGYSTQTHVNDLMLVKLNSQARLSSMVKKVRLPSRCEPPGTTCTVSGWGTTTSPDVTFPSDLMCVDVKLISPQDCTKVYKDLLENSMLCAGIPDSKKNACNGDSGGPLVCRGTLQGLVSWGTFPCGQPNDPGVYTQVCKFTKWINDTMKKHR
ADAM10 ctr = counter-screen for ADAM17 exosite inhibitors: inhibitors of human ADAM10 | recombinant ADAM10, EDANS/DABCYL FRET peptide cleavage, 3 h | inhibition, % at 6.95 µM | shares compounds with ADAM17 inh | 2,900 tested, 47% active;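 active means mean inhibition over the triplicate runs exceeds the activity threshold set in the earlier primary screen, cut at about 20% in these data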;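 further: 0% = DMSO wells and 100% = marimastat wells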
ADAM17 confirm = confirmation of inhibitors of human ADAM17; shares compounds with ADAM17 inh; recombinant ADAM17, EDANS/DABCYL QFRET peptide cleavage; inhibition, % at 6.95 µM; 2,900 tested, 65% active; AID 743257;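 active means mean inhibition across replicates above the hit cutoff set in the primary screen, cut at about 8.5% in these data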;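 further: 0% = DMSO wells and 100% = marimastat wells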
* = called active by the depositor.

`Cc1ccc(C(=O)N/C(=C/c2cccs2)C(=O)N2CCCCCC2)cc1` gave ADAM17 inh -3, ADAM10 inh 5 and KLK7 zymogen act 1.
For COc1ccc(CCC(=O)NNC(=O)c2cc(Cl)ccc2OC)cc1 the results were ADAM17 inh 8.8*, ADAM10 inh -13, Ecoli rRNA inh 3, KLK7 zymogen act 0, ADAM10 ctr 8 and ADAM17 confirm 6.
`O=C1OCC2=C1C(c1ccc(F)cc1)c1cc3c(cc1N2)OCCO3` (centres undefined) gave ADAM17 inh -289, ADAM10 inh inactive, Ecoli rRNA inh 17, FGF22 binding 0 and KLK7 zymogen act 3.
Screening COc1ccc(NC(=O)CN2CCCC2c2cccs2)cc1S(=O)(=O)N1CCCCC1 (centres undefined) returned ADAM17 inh 9.5*, ADAM10 inh 18, FGF22 binding 0, KLK7 zymogen act 0, ADAM10 ctr 3 and ADAM17 confirm 1.
Screening Cc1cc(NC(=O)c2ccccc2NS(=O)(=O)c2c(C)c(C)cc(C)c2C)no1 returned ADAM17 inh -25, ADAM10 inh -71 and KLK7 zymogen act -3.
Screening CCOc1c(Br)cc(C(N)=O)cc1OCc1ccccc1 returned ADAM17 inh -1, ADAM10 inh 1, Ecoli rRNA inh -37, FGF22 binding -1 and KLK7 zymogen act 0.
COc1ccc(C(=O)c2c[nH]c3ccccc23)cc1 was read as ADAM17 inh 11*, ADAM10 inh 13, KLK7 zymogen act 1, ADAM10 ctr -2 and ADAM17 confirm 1.
For COc1cc(CCC(=O)OCC(=O)Nc2cccc(S(=O)(=O)N(C)C)c2)cc(OC)c1OC the results were ADAM17 inh 0, ADAM10 inh -2, FGF22 binding 0 and KLK7 zymogen act 0.
Screening COc1ccc(S(=O)(=O)Nc2ccc3c(c2)CC(=O)N([C@H](C)CO)C[C@@H](C)[C@@H](CN(C)Cc2ccc(Oc4ccccc4)cc2)O3)cc1 returned Ecoli rRNA inh 3 and FGF22 binding -1.
For COc1ccc(NCC(=O)Nc2ccc(Br)cc2F)c(OC)c1 the results were ADAM17 inh 10*, ADAM10 inh 5, Ecoli rRNA inh 10, FGF22 binding 0, KLK7 zymogen act 0, ADAM10 ctr 27* and ADAM17 confirm 9.3*.
Screening O=C(Oc1ccc(Br)cc1C(=O)/C=C/c1ccccc1F)c1ccco1 returned ADAM17 inh 11*, ADAM10 inh 20, Ecoli rRNA inh -9, FGF22 binding 0, KLK7 zymogen act 1, ADAM10 ctr 11 and ADAM17 confirm 5.
`CC(C)Oc1ccc(C(=O)Nc2cccc(S(=O)(=O)N3CCCC3)c2)cc1` gave ADAM17 inh 9.0*, ADAM10 inh 13, Ecoli rRNA inh -6, FGF22 binding 0, KLK7 zymogen act 1, ADAM10 ctr 6 and ADAM17 confirm 2.
For NC(CSC1(c2cccc3ccccc23)c2ccccc2-c2ccccc21)C(=O)O (centres undefined) the results were ADAM17 inh 10*, ADAM10 inh -7, Ecoli rRNA inh -14, FGF22 binding 0, KLK7 zymogen act -1, ADAM10 ctr 13 and ADAM17 confirm 10*.
CCC(C)NC(=O)c1oc2ccc(S(=O)(=O)N3CCC4(CC3)OCCO4)cc2c1C (centres undefined) was read as ADAM17 inh 2, ADAM10 inh -2, Ecoli rRNA inh 1, FGF22 binding 0 and KLK7 zymogen act 0.

From PubChem BioAssay
